Shown are actives, neighbours in structure and some others; about 1.7% of the full set was active somewhere.
Anesthetic bind – candidate novel general anesthetic via apoferritin binding. P02791. apoferritin/1-aminoanthracene competitive binding, fluorescence. Potency, µM (series often up to 77.5 µM), usual class: inhibitors. 350,000 compounds, 0.074% hits. AID 485281; note: nearly all actives have a fitted effect of over 20% in size
Target sequence (P02791 2-175 limits assumed): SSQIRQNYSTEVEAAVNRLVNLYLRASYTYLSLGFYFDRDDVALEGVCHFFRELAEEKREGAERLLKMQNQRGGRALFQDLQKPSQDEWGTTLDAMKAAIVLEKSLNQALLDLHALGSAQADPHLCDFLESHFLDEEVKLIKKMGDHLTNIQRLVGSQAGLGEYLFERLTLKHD
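In PBS, apoferritin at 10 uM is loaded with 1-AMA from a 50% saturated solution. After 10 min of compound exposure at ambient temperature, reduced 535 nm fluorescence indicates probe displacement.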
TrxR1 substrate – substrates of rat thioredoxin reductase 1 | O89049 | purified TrxR1 substrate turnover, NADPH consumption readout | Potency, µM (highest dose often 114 µM) | 390,000 compounds, 0.01% hits | AID 588456; note: nearly all actives have a fitted effect of over 50% in size
Target sequence (O89049 whole entry, looked up): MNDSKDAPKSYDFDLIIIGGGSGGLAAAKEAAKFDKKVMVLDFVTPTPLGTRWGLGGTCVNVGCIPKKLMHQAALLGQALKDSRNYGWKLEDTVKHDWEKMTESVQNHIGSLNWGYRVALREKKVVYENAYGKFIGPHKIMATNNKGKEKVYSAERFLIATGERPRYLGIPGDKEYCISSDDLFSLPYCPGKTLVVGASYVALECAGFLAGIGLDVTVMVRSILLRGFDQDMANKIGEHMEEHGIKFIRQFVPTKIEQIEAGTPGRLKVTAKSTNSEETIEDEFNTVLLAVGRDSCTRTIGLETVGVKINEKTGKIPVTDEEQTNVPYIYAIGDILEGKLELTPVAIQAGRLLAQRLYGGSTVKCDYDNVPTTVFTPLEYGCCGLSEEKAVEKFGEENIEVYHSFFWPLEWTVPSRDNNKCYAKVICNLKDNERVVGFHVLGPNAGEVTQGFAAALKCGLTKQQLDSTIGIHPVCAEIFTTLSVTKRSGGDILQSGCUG
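Rat TrxR1, dispensed at 90 nM, was prereduced with 400 uM NADPH (final) for 5 min at ~22 deg C, then incubated with compound 15 min before 400 uM selenite. A first-read NADPH fluorescence drop versus no-compound background flagged substrates.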
rTrxR1 inhibitor – rat TrxR1 inhibition; O89049; recombinant rTrxR1, NADPH fluorescence consumption, selenite substrate; Potency, µM (highest dose often 114 µM), usual class: inhibitors; 390,000 compounds, 1% hits; AID 588453; note: nearly all actives have a fitted effect of over 65% in size
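Rat TrxR1 (90 nM in the dispensed reagent) was pre-reduced with 400 uM NADPH for 5 min at room temperature, then incubated with compound for 15 min. After 400 uM selenite was added, NADPH fluorescence (Ex 340/Em 450 nm) was followed for 8 min.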
Glioma ERSR ind – inducers of ER stress response in human glioma cells. U87-MG GRP78 promoter luciferase reporter, 16 h. Potency, µM, most hits filed as activators. 420,000 compounds, 0.02% hits; note: series mostly up to about 76 µM; nearly all actives have a fitted effect of over 35% in size
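Stably transfected U87-MG glioma cells carrying a GRP78-based luciferase sensor; 16 h compound incubation. Luminescence end-point read 10 min after Bright-Glo addition at room temperature.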
IDH1 R132H inh – blocks human mutant IDH1 R132H enzyme; O75874; IDH1-R132H enzyme, NADPH consumption, diaphorase/resazurin fluorescence; Potency, µM (highest dose often 76.6 µM), actives largely listed as inhibitors; 390,000 compounds, 0.093% hits; AID 602179; note: nearly all actives have a fitted effect of over 65% in size
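IDH1-R132H (0.5 ug/mL) preincubated 30 min with compound, then NADPH (0.016 mM) and alpha-KG (2 mM) added; 80 min at RT, pH 7.5. Remaining NADPH coupled via diaphorase/resazurin to fluorescence (540/590 nm); concentration-response curves normalized to no-enzyme control.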
12-LOX inh – ALOX12 (human) lipoxygenase inhibition; P18054; purified 12hLO, xylenol orange hydroperoxide absorbance; Potency, µM (highest dose often 108 µM), usual class: inhibitors; 580,000 compounds, 1.1% hits; AID 1671190
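Hydroperoxide product was detected by ferrous iron/xylenol orange as the 573 to 405 nm absorbance ratio. Arachidonic acid at 40 uM (final) was turned over for 30 min at room temperature by 150 nM human 12hLO, pH 7.0 Hepes buffer, after 15 min compound preincubation.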
Numbers stand for hits; [ ] = another dose, or the depositor's remark. Calls come from the whole dose curve; as a rule, active = well fitted curve in the direction sought with a large enough effect; inconclusive = small, poorly fitted or top-dose-only effect, or another doubt; inactive = no such curve, though single readings can be large; an effect the other way counts as inactive or inconclusive.

`Cc1ccc(-c2cc3n(c2)CCc2ccccc2-3)cc1` gave 12-LOX inh 16µM.
CCN1C(=O)c2ccccc2S(=O)c2ccc(C(=O)N3CCN(c4cccc(Cl)c4)CC3)cc21 (centres undefined) was read as Anesthetic bind inactive, TrxR1 substrate inactive, rTrxR1 inhibitor inactive, Glioma ERSR ind inactive, IDH1 R132H inh inactive and 12-LOX inh inactive.
For CCCc1c(CC)c(=N)c2ccccc2n1C the results were Anesthetic bind inactive, TrxR1 substrate inactive, rTrxR1 inhibitor inactive, Glioma ERSR ind inactive, IDH1 R132H inh inactive and 12-LOX inh 5µM.
Cc1nc2sc3c(O)cc(=O)[nH]c3c2c(C)c1C was read as Anesthetic bind inactive, TrxR1 substrate inactive, rTrxR1 inhibitor inactive, Glioma ERSR ind inconclusive, IDH1 R132H inh inactive and 12-LOX inh inactive.
Screening CC1(c2nnc(Cc3ccccc3)o2)CC(c2ccc(C#N)cc2)=NO1 (centres undefined) returned TrxR1 substrate inactive, rTrxR1 inhibitor 16µM, Glioma ERSR ind inactive, IDH1 R132H inh inactive and 12-LOX inh inactive.
CCN(CC(=O)Nc1ccc(NC(C)=O)cc1)C(=O)c1cc(-c2ccccc2)nn1-c1ccccc1 was read as TrxR1 substrate inactive, rTrxR1 inhibitor inactive, Glioma ERSR ind inactive, IDH1 R132H inh inactive and 12-LOX inh inactive.
Cc1ccccc1NC(=O)C1=NO[C@@H]2CN(c3ccccn3)C[C@H]12 was read as 12-LOX inh inactive.
Screening CN(C)CCNc1oc(COc2ccc(Cl)cc2)nc1C#N returned Anesthetic bind inactive, TrxR1 substrate inactive, rTrxR1 inhibitor 14.1µM, Glioma ERSR ind inactive, IDH1 R132H inh inactive and 12-LOX inh inactive.
O=C1N2CCCc3cccc(c32)C12Nc1ccccc1S2 (centres undefined) was read as Anesthetic bind inconclusive, TrxR1 substrate inactive, rTrxR1 inhibitor inactive, Glioma ERSR ind inactive, IDH1 R132H inh inactive and 12-LOX inh 25µM.
COCCNc1oc(-c2ccco2)nc1S(=O)(=O)c1ccccc1 was read as Anesthetic bind inactive, TrxR1 substrate inactive, rTrxR1 inhibitor inactive, Glioma ERSR ind inactive and IDH1 R132H inh inactive.
For CN(C(=O)COC(=O)c1cc2ccccc2cc1O)c1c(N)n(Cc2ccccc2)c(=O)[nH]c1=O the results were TrxR1 substrate inactive, rTrxR1 inhibitor inactive, Glioma ERSR ind inactive, IDH1 R132H inh inactive and 12-LOX inh inconclusive.
Screening CC1COC(=O)O1 (centres undefined) returned Anesthetic bind inactive and Glioma ERSR ind inactive.
O=C(/C=C/Nc1ccccc1)c1ccccc1 was read as Anesthetic bind inactive, TrxR1 substrate inactive, rTrxR1 inhibitor inactive, Glioma ERSR ind inactive, IDH1 R132H inh inactive and 12-LOX inh inactive.
`O=C(NCCc1ccccc1)[C@@H]1C[C@@H](c2ccc(F)cc2)N([S+](=O)([O-])c2ccccc2)C1` gave 12-LOX inh inactive.
CSc1nc(N(C)NC(=O)c2ccccc2)c2ccccc2n1 was read as Anesthetic bind inactive, TrxR1 substrate inactive, rTrxR1 inhibitor inactive, Glioma ERSR ind inactive, IDH1 R132H inh inactive and 12-LOX inh inactive.
Screening CC(C)C[C@@H](CO)NC(=O)[C@H](NC(=O)C(c1ccccc1)c1ccccc1)c1ccccc1 returned 12-LOX inh inactive.
`C[C@H](CO)N1C[C@H](C)[C@@H](CN(C)C(=O)Nc2ccccc2)Oc2c(NC(=O)c3ccncc3)cccc2C1=O` gave TrxR1 substrate inactive, rTrxR1 inhibitor inactive, Glioma ERSR ind inactive, IDH1 R132H inh inactive and 12-LOX inh inactive.
Cc1ccc(NC(=O)Cn2c(N3CCCCC3)nc(C)c(C)c2=O)c(C)c1 was read as 12-LOX inh inactive.
`FC(F)(F)c1ccccc1-c1nc(NCc2cccnc2)c2ccccc2n1` gave Glioma ERSR ind inactive and 12-LOX inh 45µM.
CCC(c1cccs1)N1C(=O)[C@H]2CN(S(=O)(=O)c3cccc(Cl)c3)C[C@H]2C1=O (some centres undefined) was read as 12-LOX inh 32µM.
`COCCN1C(=O)c2cccn2CC1CNC(=O)c1cn[nH]c1-c1ccccc1` (centres undefined) gave 12-LOX inh inactive.
`Cc1c(CC(=O)NCc2ccc(F)cc2)c(=O)oc2cc(O)c(Cl)cc12` gave Anesthetic bind inactive, TrxR1 substrate inactive, rTrxR1 inhibitor 79µM, Glioma ERSR ind inactive, IDH1 R132H inh inactive and 12-LOX inh inactive.
`N#Cc1c(O)c2c(-c3ccc(-c4ccccc4O)cc3)csc2[nH]c1=O` gave 12-LOX inh 24µM.
Screening COc1ccc(-c2noc([C@@H](C)NC(=O)C3CCOCC3)c2C(=O)O)cc1 returned 12-LOX inh inactive.
Cc1ccc(-c2nc3c(c(=O)[nH]c(=O)n3Cc3ccccc3)n2Cc2ccccc2)o1 was read as Anesthetic bind inactive, TrxR1 substrate inactive, rTrxR1 inhibitor inactive, Glioma ERSR ind inactive, IDH1 R132H inh inactive and 12-LOX inh inconclusive.
Screening CC1CCC/C=C/C(=O)c2c(O)cc(O)cc2CC(=O)O1 (centres undefined) returned Anesthetic bind inactive, TrxR1 substrate inactive, rTrxR1 inhibitor 11.2µM, Glioma ERSR ind inactive, IDH1 R132H inh inactive and 12-LOX inh inactive.
Screening O=S(=O)(c1ccc(NC(=S)Nc2ccc3c(c2)OCO3)cc1)N1CCOCC1 returned Anesthetic bind inactive, TrxR1 substrate inactive, rTrxR1 inhibitor 40µM, Glioma ERSR ind inactive, IDH1 R132H inh inactive and 12-LOX inh inactive.
CN1C/C(=C/c2cccnc2)C(=O)/C(=C/c2cccnc2)C1 was read as Anesthetic bind inactive, TrxR1 substrate inactive, rTrxR1 inhibitor 10µM, Glioma ERSR ind inactive, IDH1 R132H inh inactive and 12-LOX inh inactive.
For COc1ccc(C2NC(=S)NC3=C2CCc2ccccc23)cc1 (centres undefined) the results were 12-LOX inh 40µM.
O=C(Nc1nccs1)c1cc(-c2ccco2)nc2ccccc12 was read as Anesthetic bind inactive, TrxR1 substrate inactive, rTrxR1 inhibitor inactive, Glioma ERSR ind inactive, IDH1 R132H inh inactive and 12-LOX inh 45µM.
`CC(NC(=O)c1n[nH]c(=O)c2ccccc12)c1ccc(F)cc1F` (centres undefined) gave 12-LOX inh inactive.
CCOC(=O)Nc1ccc2c(c1)N(C(=O)CCN1CCOCC1)c1ccccc1S2=O (centres undefined) was read as Anesthetic bind inactive, TrxR1 substrate inactive, rTrxR1 inhibitor 31.6µM, Glioma ERSR ind inactive, IDH1 R132H inh inactive and 12-LOX inh inactive.

Screening results as filed in PubChem.
